# Measured values: PubChem BioAssay
# For some of these results: Entries with a potency or affinity are not part of this list. Activity calls are given as the source filed them.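 How the source made its calls, unless noted: active means primary screen activator hit with a dose response curve and TRPC4 channel activation at any tested dose; inactive means no activation, no dose response, or not a primary hit.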
# Key:
# [1] = test system: TRPC4 beta (transient receptor potential cation channel C4), mouse; experiment: TRPC4 cation channel opening, retest – cell-based, Fluo4 calcium, HEK293 TRPC4beta/mu-opioid, duplicates, 10 µM, confirmation (AID 2426;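 active means fluorescence ratio normalized to control raised more than 50% in primary screen plus both repeat runs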); settings: Fluo4 calcium fluorescence, at 10 µM; hits give high values
# [2] = test system: transient receptor potential cation channel C4 beta (TRPC4), mouse; experiment: TRPC4 cation channel opening, second retest – cell-based, second round, Fluo4, HEK293 TRPC4beta/mu-opioid, 1 µM, confirmation (AID 2461;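 active means primary screen active and over 50% activation in each of two duplicate runs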); settings: Fluo4 calcium fluorescence, at 1 µM; hits give high values
# [3] = test system: TRPC4 (transient receptor potential cation channel C4 beta), mouse; experiment: potentiation of DAMGO EC20 TRPC4 response – cell-based, second round, Fluo-4, HEK293 TRPC4beta/mu-opioid, 1 µM, confirmation (AID 2554;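 active means primary screen hit whose fluorescence ratio, in both repeats, exceeds the weak agonist control mean by 3 SD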); settings: DAMGO EC20, Fluo-4 calcium flux, at 1 µM; hits give high values
# [4] = test system: TRPC4 beta (transient receptor potential cation channel C4), mouse; experiment: potentiation of DAMGO EC20 TRPC4 response – cell-based, Fluo-4, HEK293 TRPC4beta/mu-opioid, confirmation (AID 2555;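 active means primary screen hit whose calcium fluorescence ratio, in both repeats, exceeds the weak agonist control mean by 3 SD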); settings: DAMGO EC20, Fluo-4 calcium flux, at 10 µM; hits give high values
# [5] = molecular target: Short transient receptor potential channel 4 (Mus musculus) (UniProt Q9QUQ5); experiment: blockers of DAMGO-evoked TRPC4 calcium flux – cell-based, Fluo4, HEK293 TRPC4beta/mu-opioid, confirmation (AID 2636;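 active means calcium signal cut by more than 3 SD below the full-agonist control yet still positive, in both repeats and the earlier primary screen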); settings: at 10 µM; hits give high values
# [6] = molecular target: Short transient receptor potential channel 4 (Mus musculus) (UniProt Q9QUQ5); experiment: blockers of DAMGO-evoked TRPC4 calcium flux – cell-based, second round, Fluo4, HEK293 TRPC4beta/mu-opioid, 1 µM, confirmation (AID 2637;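 active means calcium signal ratio cut to more than 3 SD under the fully stimulated control mean yet still positive, in both repeats and the primary screen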;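 on inhibition: percent of integrated ratio relative to wells lacking test compound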); settings: at 1 µM; hits give high values
# [7] = molecular target: Short transient receptor potential channel 4 (Mus musculus) (UniProt Q9QUQ5); experiment: calcium entry via TRPC4 opening agents – cell-based, HEK293 TRPC4/mu-opioid, Fluo-4 calcium, dose response (AID 434937)
# [8] = molecular target: Short transient receptor potential channel 4 (Mus musculus) (UniProt Q9QUQ5); experiment: potentiation of DAMGO-evoked TRPC4 calcium signal – cell-based, HEK293 TRPC4/mu-opioid, Fluo-4 calcium, EC20 DAMGO, dose response (AID 434941;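 active means earlier screen potentiator hit that boosts the TRPC4 ion channel at some dose, with a dose response; inactive means no potentiation, no dose response, or not a prior hit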;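 further: calcium entry triggered by an EC20 dose of DAMGO at the co-expressed mu-opioid receptor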)
# [9] = molecular target: Short transient receptor potential channel 6 (Mus musculus) (UniProt Q61143); experiment: TRPC6 blockade by TRPC4 inhibitor hits – cell-based, HEK293, membrane potential dye, duplicate, selectivity assay for TRPC4 inhibitor project, confirmation (AID 434948;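 active means active in primary screen and both duplicates, each dropping signal beyond three positive-control SD with fluorescence still positive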); settings: HEK293 TRPC6, membrane potential dye fluorescence, at 10 µM, stimulated with maximal-effect acetylcholine; hits give high values
# [10] = molecular target: Short transient receptor potential channel 6 (Mus musculus) (UniProt Q61143); experiment: TRPC6 opening by TRPC4 activator hits – cell-based, HEK293, membrane potential dye, duplicate, selectivity assay for TRPC4 activator project, confirmation (AID 434950;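 active means membrane potential signal rise above negative control mean plus 3 SD in both duplicates, also active in the earlier TRPC4 screen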;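 on activation: 0% = buffer only wells and 100% = acetylcholine maximal-effect wells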); settings: HEK293 TRPC6, membrane potential fluorescence, at 10 µM; activation: hits give high values; outcome: activation
# [11] = molecular target: Short transient receptor potential channel 6 (Mus musculus) (UniProt Q61143); experiment: positive modulators of mouse TRPC6 channel – HEK293 cells, membrane potential dye, duplicate, selectivity assay for TRPC4 potentiator project, confirmation (AID 434952;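 active means compound raising the membrane signal above positive-control mean plus 3 SD in both repeats, and a primary screen hit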); settings: HEK293 TRPC6, membrane potential dye fluorescence, at 10 µM, maximal acetylcholine added after compound; hits give high values
# [12] = molecular target: Short transient receptor potential channel 4 (Mus musculus) (UniProt Q9QUQ5); experiment: calcium flux activators in TRPC4/5HT1a cells, counter-screen for TRPC4 activator project, cell-based, second counter screen, HEK293 TRPC4/5HT1a, Fluo-4 (AID 434977;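 active means calcium signal rise above buffer-control mean plus 5 SD in both duplicates, and also a hit in the primary screen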); settings: Fluo-4 calcium flux, at 10 µM; hits give high values
# [13] = serotonin-gated TRPC4 signal block – cell-based, second counter screen, HEK293 TRPC4/5HT1a, Fluo-4, counter-screen for TRPC4 inhibitor project, confirmation (AID 434978;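 active means primary screen active whose calcium signal fell more than 3 SD beyond the full-serotonin control mean in both duplicate plates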;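 on outcome: serotonin given first at submaximal then at maximal dose after compound preincubation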); settings: Fluo-4 calcium flux, at 10 µM, serotonin added to trigger calcium flux; hits give high values
# [14] = test system: TRPC4 (mouse), co-expressed with 5HT1a in HEK293; experiment: enhancement of serotonin-evoked TRPC4 response – cell-based, second counter screen, HEK293 TRPC4/5HT1a, Fluo-4, counter-screen for TRPC4 potentiator project, confirmation (AID 434979;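 active means signal rise over 3 SD above mean of control wells given weak agonist, in both repeats and first screen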); settings: Fluo-4 calcium flux, at 10 µM, serotonin added at its EC20 dose; hits give high values
# [15] = nonspecific calcium rise without TRPC4 – cell-based, HEK293 mu-opioid receptor line, counter-screen for TRPC4 activator project, confirmation (AID 449723;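 active means hit in primary screen, with calcium signal over 5 SD above buffer well mean in both duplicates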;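 further: counter screen cells carry the mu-opioid receptor alone and lack TRPC4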); settings: HEK293 mu-opioid cells, Fluo-4 calcium fluorescence, at 10 µM; hits give high values
# [16] = nonspecific potentiation of DAMGO calcium response – cell-based, HEK293 mu-opioid receptor line, counter-screen for TRPC4 allosteric potentiator project, confirmation (AID 449724;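 active means calcium signal rise more than 3 SD above the low-dose agonist control mean, in both duplicate plates and the primary screen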); settings: HEK293 mu-opioid receptor cells, Fluo-4 calcium flux, at 10 µM, compound added before EC20 DAMGO stimulus; hits give high values
# Sequence of Short transient receptor potential channel 6 (Mus musculus) (Q61143 whole entry, looked up): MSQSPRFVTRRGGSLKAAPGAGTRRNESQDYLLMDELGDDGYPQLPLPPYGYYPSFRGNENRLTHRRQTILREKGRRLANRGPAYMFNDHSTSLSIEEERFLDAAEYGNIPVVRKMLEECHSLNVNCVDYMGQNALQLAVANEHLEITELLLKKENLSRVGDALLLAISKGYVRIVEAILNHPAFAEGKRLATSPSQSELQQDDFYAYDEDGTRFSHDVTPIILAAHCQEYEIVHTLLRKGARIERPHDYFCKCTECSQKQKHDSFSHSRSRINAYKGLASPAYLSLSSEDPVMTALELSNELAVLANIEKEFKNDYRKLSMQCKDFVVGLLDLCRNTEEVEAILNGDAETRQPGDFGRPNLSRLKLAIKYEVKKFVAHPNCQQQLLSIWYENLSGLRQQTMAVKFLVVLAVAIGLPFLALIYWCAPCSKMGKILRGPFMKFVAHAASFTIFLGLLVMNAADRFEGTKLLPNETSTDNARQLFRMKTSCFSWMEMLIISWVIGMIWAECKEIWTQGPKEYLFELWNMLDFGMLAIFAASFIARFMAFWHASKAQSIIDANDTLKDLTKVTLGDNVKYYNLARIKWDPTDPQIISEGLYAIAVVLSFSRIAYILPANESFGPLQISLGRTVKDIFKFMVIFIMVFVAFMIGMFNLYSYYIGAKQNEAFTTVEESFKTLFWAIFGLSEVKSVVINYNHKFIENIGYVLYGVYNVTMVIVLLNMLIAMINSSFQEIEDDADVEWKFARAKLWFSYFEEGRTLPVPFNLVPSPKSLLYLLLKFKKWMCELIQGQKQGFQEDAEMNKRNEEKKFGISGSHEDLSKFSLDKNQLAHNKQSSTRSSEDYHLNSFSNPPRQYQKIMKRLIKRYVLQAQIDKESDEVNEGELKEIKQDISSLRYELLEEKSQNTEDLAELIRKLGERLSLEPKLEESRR
# Sequence of Short transient receptor potential channel 4 (Mus musculus) (Q9QUQ5 whole entry, looked up): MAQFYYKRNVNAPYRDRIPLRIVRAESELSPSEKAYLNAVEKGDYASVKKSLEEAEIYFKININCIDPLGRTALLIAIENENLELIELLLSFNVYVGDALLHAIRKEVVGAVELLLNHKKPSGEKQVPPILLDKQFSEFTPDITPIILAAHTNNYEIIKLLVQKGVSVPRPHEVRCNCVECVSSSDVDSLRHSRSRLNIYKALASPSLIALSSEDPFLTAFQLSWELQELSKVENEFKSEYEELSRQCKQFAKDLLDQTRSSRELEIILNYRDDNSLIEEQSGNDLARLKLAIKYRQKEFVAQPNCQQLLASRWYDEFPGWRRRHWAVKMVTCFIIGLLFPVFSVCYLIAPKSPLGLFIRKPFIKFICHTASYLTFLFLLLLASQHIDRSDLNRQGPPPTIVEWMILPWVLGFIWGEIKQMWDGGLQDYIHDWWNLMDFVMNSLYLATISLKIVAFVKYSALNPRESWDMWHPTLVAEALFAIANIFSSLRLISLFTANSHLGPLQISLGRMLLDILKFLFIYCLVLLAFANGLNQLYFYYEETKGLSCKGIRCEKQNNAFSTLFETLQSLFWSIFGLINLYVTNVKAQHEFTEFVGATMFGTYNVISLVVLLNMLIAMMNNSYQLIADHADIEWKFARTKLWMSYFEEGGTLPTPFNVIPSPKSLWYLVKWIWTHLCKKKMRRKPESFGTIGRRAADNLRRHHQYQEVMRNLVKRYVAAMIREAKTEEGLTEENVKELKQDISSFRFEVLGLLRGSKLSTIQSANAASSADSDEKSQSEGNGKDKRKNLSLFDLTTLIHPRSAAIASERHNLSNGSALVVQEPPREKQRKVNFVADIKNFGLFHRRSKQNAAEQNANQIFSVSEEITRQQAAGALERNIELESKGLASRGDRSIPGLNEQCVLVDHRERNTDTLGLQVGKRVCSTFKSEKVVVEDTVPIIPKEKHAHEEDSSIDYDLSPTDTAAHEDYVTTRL
smiles,measurement,setting,value
CC(NCCC(Cc1ccccc1)c1ccco1)c1ccccc1 (stereo unspecified),outcome,[1],inactive
same,outcome,[2],inactive
same,outcome,[3],inactive
same,outcome,[4],inactive
same,inhibition,[5],97% (active)
same,outcome,[6],inactive
same,outcome,[7],inactive
same,outcome,[8],inactive
same,inhibition,[9],39% (active)
same,outcome,[10],inactive
same,outcome,[11],inactive
same,outcome,[12],inactive
same,inhibition,[13],28.4% (active)
same,outcome,[14],inactive
same,outcome,[15],inactive
same,outcome,[16],inactive
CNc1nc(NCc2ccccc2)c2ccccc2n1,outcome,[1],inactive
same,outcome,[2],inactive
same,outcome,[3],inactive
same,outcome,[4],inactive
same,outcome,[5],inactive
same,inhibition,[6],69% (active)
same,outcome,[7],inactive
same,outcome,[8],inactive
same,inhibition,[9],50.5% (active)
same,outcome,[10],inactive
same,outcome,[11],inactive
same,outcome,[12],inactive
same,inhibition,[13],26.9% (active)
same,outcome,[14],inactive
same,outcome,[15],inactive
same,outcome,[16],inactive
Cc1c(N)c(C(C)(C)C)cc(C(C)(C)C)c1[N+](=O)[O-],outcome,[1],inactive
same,outcome,[2],inactive
same,outcome,[3],inactive
same,outcome,[4],inactive
same,inhibition,[5],92% (active)
same,outcome,[6],inactive
same,outcome,[7],inactive
same,outcome,[8],inactive
same,outcome,[9],inactive
same,outcome,[10],inactive
same,outcome,[11],inactive
same,outcome,[12],inactive
same,inhibition,[13],29.4% (active)
same,outcome,[14],inactive
same,outcome,[15],inactive
same,outcome,[16],inactive
Cc1ccc(-n2nc(-c3cccs3)cc2C(=O)NCC2CCCO2)c(C)c1 (stereo unspecified),outcome,[1],inactive
same,outcome,[2],inactive
same,outcome,[3],inactive
same,outcome,[4],inactive
same,inhibition,[5],79% (active)
same,outcome,[6],inactive
same,outcome,[7],inactive
same,outcome,[8],inactive
same,outcome,[9],inactive
same,activation,[10],32% (active)
same,outcome,[11],inactive
same,outcome,[12],inactive
same,outcome,[13],inactive
same,outcome,[14],inactive
same,outcome,[15],inactive
same,outcome,[16],inactive
Cc1cccn2cc(-c3c[nH]c4ccccc34)nc12,outcome,[1],inactive
same,outcome,[2],inactive
same,outcome,[3],inactive
same,outcome,[4],inactive
same,outcome,[5],inactive
same,outcome,[6],inactive
same,outcome,[7],inactive
same,outcome,[8],inactive
same,inhibition,[9],33% (active)
same,outcome,[10],inactive
same,outcome,[11],inactive
same,outcome,[12],inactive
same,inhibition,[13],35.1% (active)
same,outcome,[14],inactive
same,outcome,[15],inactive
same,outcome,[16],inactive
Oc1ccccc1Nc1nc(NCc2ccco2)c2ccccc2n1,outcome,[1],inactive
same,outcome,[2],inactive
same,outcome,[3],inactive
same,outcome,[4],inactive
same,inhibition,[5],88% (active)
same,outcome,[6],inactive
same,outcome,[7],inactive
same,outcome,[8],inactive
same,inhibition,[9],34.5% (active)
same,outcome,[10],inactive
same,outcome,[11],inactive
same,outcome,[12],inactive
same,inhibition,[13],39.1% (active)
same,outcome,[14],inactive
same,outcome,[15],inactive
same,outcome,[16],inactive
COc1cc(CNC2CCCC2)c(Br)cc1OC1CCCC1,outcome,[1],inactive
same,outcome,[2],inactive
same,outcome,[3],inactive
same,outcome,[4],inactive
same,inhibition,[5],95% (active)
same,outcome,[6],inactive
same,outcome,[7],inactive
same,outcome,[8],inactive
same,inhibition,[9],53% (active)
same,outcome,[10],inactive
same,outcome,[11],inactive
same,outcome,[12],inactive
same,outcome,[13],inactive
same,outcome,[14],inactive
same,outcome,[15],inactive
same,outcome,[16],inactive
CC1CCN(CCOCCOc2ccccc2-c2ccccc2)CC1,outcome,[1],inactive
same,outcome,[2],inactive
same,outcome,[3],inactive
same,outcome,[4],inactive
same,inhibition,[5],101% (active)
same,inhibition,[6],57% (active)
same,outcome,[7],inactive
same,outcome,[8],inactive
same,outcome,[9],inactive
same,outcome,[10],inactive
same,outcome,[11],inactive
same,outcome,[12],inactive
same,inhibition,[13],28.2% (active)
same,outcome,[14],inactive
same,outcome,[15],inactive
same,outcome,[16],inactive
COc1ccc(Nc2nc(N)c3ccccc3n2)c(OC)c1,outcome,[1],inactive
same,outcome,[2],inactive
same,outcome,[3],inactive
same,outcome,[4],inactive
same,inhibition,[5],93% (active)
same,outcome,[6],inactive
same,outcome,[7],inactive
same,outcome,[8],inactive
same,outcome,[9],inactive
same,outcome,[10],inactive
same,outcome,[11],inactive
same,outcome,[12],inactive
same,inhibition,[13],26.1% (active)
same,outcome,[14],inactive
same,outcome,[15],inactive
same,outcome,[16],inactive
CCCNCc1cc(Br)ccc1OCC(=O)NCCc1ccccc1,outcome,[1],inactive
same,outcome,[2],inactive
same,outcome,[3],inactive
same,outcome,[4],inactive
same,inhibition,[5],99% (active)
same,inhibition,[6],52% (active)
same,outcome,[7],inactive
same,outcome,[8],inactive
same,outcome,[9],inactive
same,outcome,[10],inactive
same,outcome,[11],inactive
same,outcome,[12],inactive
same,outcome,[13],inactive
same,outcome,[14],inactive
same,outcome,[15],inactive
same,outcome,[16],inactive
CC(C)Oc1cccc(C(=O)C2CCCN(Cc3cnn(C(C)C)c3)C2)c1 (stereo unspecified),outcome,[1],inactive
same,outcome,[2],inactive
same,outcome,[3],inactive
same,outcome,[4],inactive
same,inhibition,[5],93% (active)
same,inhibition,[6],47% (active)
same,outcome,[7],inactive
same,outcome,[8],inactive
same,outcome,[9],inactive
same,outcome,[10],inactive
same,outcome,[11],inactive
same,outcome,[12],inactive
same,outcome,[13],inactive
same,outcome,[14],inactive
same,outcome,[15],inactive
same,outcome,[16],inactive
CCOC(=O)c1c(NC(=O)C(C)Sc2nnc(C)c(=O)[nH]2)sc2c1CCCC2 (stereo unspecified),outcome,[1],inactive
same,outcome,[2],inactive
same,outcome,[3],inactive
same,outcome,[4],inactive
same,inhibition,[5],77% (active)
same,inhibition,[6],87% (active)
same,outcome,[7],inactive
same,outcome,[8],inactive
same,outcome,[9],inactive
same,outcome,[10],inactive
same,outcome,[11],inactive
same,outcome,[12],inactive
same,inhibition,[13],28.1% (active)
same,outcome,[14],inactive
same,outcome,[15],inactive
same,outcome,[16],inactive
COC(=O)CSc1nn(-c2ccc(F)cc2)c(=S)s1,outcome,[1],inactive
same,outcome,[2],inactive
same,outcome,[3],inactive
same,outcome,[4],inactive
same,inhibition,[5],90% (active)
same,inhibition,[6],39% (active)
same,outcome,[7],inactive
same,outcome,[8],inactive
same,outcome,[9],inactive
same,outcome,[10],inactive
same,outcome,[11],inactive
same,outcome,[12],inactive
same,inhibition,[13],39.2% (active)
same,outcome,[14],inactive
same,outcome,[15],inactive
same,outcome,[16],inactive
Cc1onc(-c2c(F)cccc2Cl)c1C(=O)N(C)CC(=O)Nc1cccc(F)c1,outcome,[1],inactive
same,outcome,[2],inactive
same,outcome,[3],inactive
same,outcome,[4],inactive
same,inhibition,[5],84% (active)
same,outcome,[6],inactive
same,outcome,[7],inactive
same,outcome,[8],inactive
same,outcome,[9],inactive
same,outcome,[10],inactive
same,outcome,[11],inactive
same,outcome,[12],inactive
same,outcome,[13],inactive
same,outcome,[14],inactive
same,outcome,[15],inactive
same,outcome,[16],inactive
Clc1ccc(COc2ccccc2CNCc2cccnc2)cc1,outcome,[1],inactive
same,outcome,[2],inactive
same,outcome,[3],inactive
same,outcome,[4],inactive
same,inhibition,[5],94% (active)
same,outcome,[6],inactive
same,outcome,[7],inactive
same,outcome,[8],inactive
same,outcome,[9],inactive
same,outcome,[10],inactive
same,outcome,[11],inactive
same,outcome,[12],inactive
same,inhibition,[13],27.8% (active)
same,outcome,[14],inactive
same,outcome,[15],inactive
same,outcome,[16],inactive
Cc1oc(-c2ccc(Cl)cc2)nc1CN1CCC(C(=O)NCc2cccs2)CC1,outcome,[1],inactive
same,outcome,[2],inactive
same,outcome,[3],inactive
same,outcome,[4],inactive
same,inhibition,[5],79% (active)
same,outcome,[6],inactive
same,outcome,[7],inactive
same,outcome,[8],inactive
same,outcome,[9],inactive
same,outcome,[10],inactive
same,outcome,[11],inactive
same,outcome,[12],inactive
same,inhibition,[13],26.7% (active)
same,outcome,[14],inactive
same,outcome,[15],inactive
same,outcome,[16],inactive
